A selection: hits, their analogues and other compounds. The true share with any hit is near 10%.
GLS inhibitor – glutaminase GLS (human) inhibition. GLS enzymatic activity, qHTS titration. AID 624170. 410,000 compounds, 0.21% hits. Potency, µM (series often up to 45.5 µM), inactives show at the top dose activity change, negative = inhibition, hits mostly inhibitors; further: on the % scale 0 is the no-effect control and ±100 the full control effect
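Coupled fluorescence readout: glutamate oxidase/HRP/Amplex Red detect glutamate formed by hKGA from L-glutamine (1 mM solution added). Buffer 45 mM KH2PO4 pH 8.2, 0.02% Tween-20; reads at t0 and 30 min RT.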
JMJD2A Tudor – blocks the human JMJD2A Tudor domain | O75164 | AlphaScreen JMJD2A-Tudor / H3K4me3 peptide binding | Potency, µM (titrated, usually from 114 µM), inactives show top-dose activity change, negative = inhibition, actives largely listed as inhibitors | 390,000 compounds, 4.4% hits | AID 504339; further: on the % scale 0 is the no-effect control and ±100 the full control effect; nearly all actives have a fitted effect of over 50% in size
HP1b chromo inh – HP1-beta chromodomain-methylated histone interaction inhibition | P83916 | AlphaScreen HP1-beta / biotin-H3K9me3 peptide binding | Potency, µM (highest dose often 114 µM), for the others: at the top dose activity change, negative = inhibition, most hits filed as inhibitors | 390,000 compounds, 0.56% hits | AID 540317; further: nearly all actives have a fitted effect of over 70% in size
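AlphaScreen: HP1-beta (50 nM) preformed 30 min with biotin-H3(1-18)K9me3 peptide (50 nM) in PBS pH 7.4, 0.01% Tween-20. Compound added for 30 min at RT, then streptavidin donor/nickel chelate acceptor beads (10 ug/mL) for 30 min.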
BAZ2B inh – BAZ2B (human) inhibition; 360,000 compounds, 4.4% hits; Q9UIF8; AID 504333; Potency, µM (titrated, usually from 114 µM), without a hit: top-dose activity change, negative = inhibition, usual class: inhibitors; AlphaScreen BAZ2B-H3K14Ac peptide displacement; further: on the % scale 0 is the no-effect control and ±100 the full control effect; nearly all actives have a fitted effect of over 60% in size
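BAZ2B 50 nM plus b-H3(5-23)K14Ac 50 nM, PBS pH 7.4/0.01% Tween-20, 30 min RT; compound added (max 110 uM), 30 min RT; streptavidin donor/Ni-chelate acceptor beads 10 ug/mL final, 20 min dark; AlphaScreen read.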
G9a inh – blocks human histone lysine methyltransferase G9a; 350,000 compounds, 8.8% hits; G9a H3K9 monomethylation, AlphaScreen, 2 h; Potency, µM (doses to about 102 µM), for the others: at the highest dose activity, negative = inhibition, usual class: inhibitors; further: on the % scale 0 is the no-effect control and ±100 the full control effect; nearly all actives have a fitted effect of over 75% in size
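Compounds were preincubated with 20 nM G9a for 15 min, after which biotinylated H3K9 peptide (500 nM) and SAM (20 uM) started a 2 h room-temperature reaction. Monomethylated product was quantified by antibody-based AlphaScreen chemiluminescence.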
* marks the source's active call; other numbers are inactive results; ? = inconclusive; nt = no result shown; [ ] = another dose, or the depositor's remark. The call rests on the fitted dose curve; in most records, active means well fitted curve in the direction sought with a large enough effect; inconclusive means small, poorly fitted or top-dose-only effect, or another doubt; inactive means no such curve, though single readings can be large; an effect the other way counts as inactive or inconclusive. Potency means the concentration at half of the fitted maximal effect.

SMILES	GLS inhibitor	JMJD2A Tudor	HP1b chromo inh	BAZ2B inh	G9a inh
CC(C)c1ccc2nc3sc(C(=O)N4CCc5ccccc5C4)c(N)c3cc2c1	5.1%	-13.2%	42.7%	14.1%[57.1 µM]	-3.8%[12.7 µM]
COc1ccc(N2CC(NC(=O)C3CC3)CC2=O)cc1OC (stereo not given)	-11.9%	-1.3%	36.7%	1.2%	-0.6%[59 µM]
Cc1nnc(NC2=NCCC2)o1	-11.8%	1.0%	40.7%	79.4µM*	9.2%[12.7 µM]
O=C(O)c1ccc(N/N=C/c2ccc(OC(=O)c3ccccc3Cl)cc2)cc1	?	?	?	89.1µM*	1.8%[59 µM]
CCOc1ccccc1CN1CCNC(=O)C1CC(=O)NC1CCCCCCC1 (stereo not given)	13.6%	-4.4%	20.7%	nt	nt
CS(=O)(=O)N1N=C(c2ccco2)CC1c1ccccc1Cl (stereo not given)	13.6%	-21.0%	26.6%	-35.0%	-39.2%
Cc1nnc(NC2=NCCC2)s1	4.0%	79.4µM*	-6.3%	-27.9%	28.2µM*
COc1cccc(N2CC(NC(=O)CCCc3ccccc3)CC2=O)c1 (stereo not given)	-7.4%	-8.1%	27.4%	-0.9%	-9.6%[59 µM]
C=CCn1cnc2c(sc3nc(C)cc(C)c32)c1=O	2.3%	-16.6%	42.4%	-0.7%	-9.0%
Cc1cc(NC(=O)C(C)C)ncc1NC(=O)c1ccccn1	8.7%	-15.1%	-7.5%	50.1µM*	17.8µM*
COc1cc(/C=C2\SC(=O)N(c3cccc(Cl)c3)C2=O)cc([N+](=O)[O-])c1O	?	3.98µM*	?	8.91µM*	nt
COc1ccc(N=NC2=C(O)CC(C)(C)CC2=O)cc1	14.5%	-18.0%	8.7%	?	nt
CCOc1ccc2c(c1)-c1c(ssc1=S)C(C)(C)N2C	22.6%	11.2µM*	2µM*	10µM*	3.98µM*
Cc1ccc(C2=N/C(=C\c3cccs3)C(=O)N2Nc2ccccc2)cc1	6.9%	?	?	35.5µM*	?
CC1CCN(C(=O)COc2ccc(Nc3ccccc3)cc2)CC1	?	?	-19.6%	-38.8%	50.1µM*
C#CCOCCOCCOCCNc1nc(N2CCN(C(=O)[C@H](CCC(=O)O)n3cc(C(N)CO)nn3)CC2)nc(N2CCN(C(=O)[C@H](CCC(=O)O)n3cc(C(N)[C@H](C)CC)nn3)CC2)n1 (stereo not given in full)	-2.2%	35.5µM*	32.9%	35.5µM*	-128.1%[59 µM]
O=C(OCc1cn([C@H]2C[C@H](c3ccccc3)N(Cc3cccs3)C[C@@H]2O)nn1)c1ccccc1	-3.0%	nt	nt	nt	nt
COc1cccc(NC(=O)C2CCN(S(=O)(=O)c3c(C)noc3/C=C/c3cccs3)CC2)c1	1.7%	-22.3%	19.2%	nt	-26.1%[59 µM]
O=C(NNc1ccccc1)c1ccc(Cl)c(Cl)c1	9.1%	-6.9%	39.1%	nt	nt
O=C(c1ccc(Cn2c(=S)[nH]c3ccc(N4CCOCC4)cc3c2=O)cc1)N1CCC(N2CCCCC2)CC1	-11.0%	-21.0%	12.5%	-36.6%	39.8µM*
Cc1nc(-c2ccc([N+](=O)[O-])cc2)sc1C(=O)O	1.9%	-0.7%	32.6%	-7.6%	?
O=[N+]([O-])c1ccc(N2CCN(Cc3ccc([N+](=O)[O-])o3)CC2)cc1	2.1%	20µM*	?	31.6µM*	?
COc1cc(OC)c(C2C=CC(=O)CC2)c(OC)c1 (stereo not given)	1.2%	nt	nt	nt	nt
CC(=O)N[C@@H](Cc1c[nH]c2ccccc12)C(=O)OCC(=O)Nc1ccc2c(c1)OCO2	5.7%	-29.7%	26.2%	nt	nt
CC(C)=CCc1c2c(c(O)c3c(=O)c4c(oc13)-c1cc(O)c(O)cc1OC4C=C(C)C)C=CC(C)(C)O2 (stereo not given)	3.7%	35.5µM*	?	nt	nt
SMILES	GLS inhibitor	JMJD2A Tudor	HP1b chromo inh	BAZ2B inh	G9a inh
c1cnc2c(c1)ncc1cscc12	2.2%	2.0%	38.2%	3.8%	0.2%[59 µM]
COc1cccc(OC)c1-c1nn2c(-c3ccco3)nnc2s1	nt	-2.1%	30.9%	4.9%	35.5µM*
FC(F)(F)c1cnc(Nc2ccc(N3CCOCC3)cc2)c(Cl)c1	-6.2%	?	?	35.5µM*	22.4µM*
CCOC(=O)N1CCN(CC(O)COc2ccc(OC)cc2C(C)(C)C)CC1 (stereo not given)	7.3%	-22.5%	24.0%	?	-1.8%[59 µM]
C/C(=N/NC(=O)c1ccc(Br)o1)c1cccc(NC(=O)c2ccc(C)o2)c1	?	50.1µM*	-10.0%	-36.2%	24.1%[59 µM]
COc1ccc(-c2cc(C(=O)Nc3ccc(OC)c(OC)c3)[nH]n2)c(C)c1	-0.4%	nt	nt	nt	nt
COCCNC(=S)N1CCN(Cc2cccc(OC)c2)CC1	2.3%	2.7%	49.4%	4.0%	nt
CCNc1nc(NCC)nc(-n2cc(C(=O)c3cc(Cl)ccc3O)cn2)n1	nt	?	28.2%	nt	nt
Cc1ccc(N2C(=O)CC(Sc3nc4ccccc4o3)C2=O)cc1Cl (stereo not given)	6.1%	?	75.4%	4.8%	11.2µM*
OCCn1c(-c2ccc3c(c2)OCO3)csc1=Nc1ccccc1	8.4%	39.8µM*	?	39.8µM*	-47.4%[12.7 µM]
COc1ccccc1CCNC(=O)c1ccccc1SCC(=O)N1CCCC1	-7.1%	-6.8%	28.3%	1.1%	19.5%[12.7 µM]
CCN(CC(=O)Nc1c(F)cccc1F)C(=O)CCc1nc2sc3c(c2c(=O)[nH]1)CCCC3	97.9%	?	-12.3%	50.1µM*	1.6%[0.501 µM]
CCCN(C(=O)Cc1nc(N)n[nH]1)C1(C(=O)Nc2c(C)cccc2C)CCCCC1	1.5%	-35.1%	42.8%	79.4µM*	-3.6%[12.7 µM]
CCCn1c(-c2ccncc2)n[nH]c1=S	-9.0%	7.94µM*	6.0%	4.7%	?
Cc1ccc(-n2c(=O)c3c(C)c(C(=O)N(C)C)sc3n(CC(=O)N(C)c3ccccc3)c2=O)cc1C	-8.2%	-20.0%	-14.3%	-8.5%	-1.3%[59 µM]
Cc1ccc2[nH]cc(C(=O)CN3CCN(c4ccccn4)CC3)c2c1	1.0%	-5.6%	18.3%	-1.7%	50.1µM*
COc1ccc(C(=O)N2CCN(c3ncccn3)CC2)cc1	10.9%	-17.8%	23.0%	3.6%	12.5%
COc1c(C(=O)NC(=S)Nc2nnn(C)n2)cc2ccccc2c1Br	5.8%	-8.1%	-6.6%	-5.4%	nt
COc1ccc(NC(=S)Nc2ccc(OC)cc2OC)c(OC)c1	14.4%	-5.5%	-9.5%	-12.6%	3.98µM*
CC1=CC(C)C2(COC(c3ccc[n+](C)c3)OC2)C(C)C1 (stereo not given)	10.3%	22.4µM*	-5.2%	-36.0%	?
COc1ccc(CNC(=O)C2CCN(S(=O)(=O)c3ccc4c(ccn4C)c3)CC2)cc1	5.5%	-9.6%	56.3%	2.7%	-2.3%[59 µM]
Cn1c(SCC(=O)NC2CCCC2)nnc1-c1ccncc1	-3.4%	-10.3%	34.1%	-11.5%	nt
